# Experimental data as given in article PMC7862700, “An all-to-all approach to the identification of sequence-specific readers for epigenetic DNA modifications on cytosine”.
# How the values were obtained:
# Test in all cases: DAPPL (digital affinity profiling via proximity ligation, sequencing); 10 mM Tris-HCl pH 7.5, 50 mM NaCl, 1 mM DTT, 4% glycerol, room temperature, 30 min; GST-TFs on glutathione beads, 16-mer random dsDNA library, 0.1% formaldehyde crosslink after washing; high values mean tight binding
# HSF1 = HSF1 (Homo sapiens, UniProt Q00613 1-529); conditions: protein: recombinant; tags: N-terminal GST; chain copies: 3; dsDNA, one strand shown
# Sequence of HSF1 (Q00613 whole entry, the tested form may be a part): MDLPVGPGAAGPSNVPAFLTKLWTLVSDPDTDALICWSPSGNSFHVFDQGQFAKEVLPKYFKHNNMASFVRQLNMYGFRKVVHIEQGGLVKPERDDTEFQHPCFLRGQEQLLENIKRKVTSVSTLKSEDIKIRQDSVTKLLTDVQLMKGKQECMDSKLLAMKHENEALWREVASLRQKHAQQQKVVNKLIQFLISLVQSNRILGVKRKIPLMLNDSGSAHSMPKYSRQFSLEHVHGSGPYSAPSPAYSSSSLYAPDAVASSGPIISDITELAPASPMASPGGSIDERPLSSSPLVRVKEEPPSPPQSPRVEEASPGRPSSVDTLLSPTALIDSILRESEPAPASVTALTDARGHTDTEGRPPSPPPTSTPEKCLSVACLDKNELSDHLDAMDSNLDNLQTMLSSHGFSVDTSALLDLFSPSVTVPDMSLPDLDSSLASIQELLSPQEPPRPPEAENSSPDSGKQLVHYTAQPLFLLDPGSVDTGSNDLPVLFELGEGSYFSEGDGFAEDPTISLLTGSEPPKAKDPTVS
# Summary of the method: (§1)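 Yeast served to express human transcription factors as GST fusions, which were then captured on glutathione beads and labelled with DNA barcodes. Pooled with a tag-only sample, they were incubated with 200 nmole of a 16-mer random double-stranded DNA library for 30 min at room temperature in Tris/NaCl/DTT/glycerol buffer, washed, crosslinked with 0.1% formaldehyde, ligated by proximity, amplified by PCR and sequenced. Dividing each hexamer's read frequency for a factor by its frequency for the tag-only sample gives the binding signal.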
# ELK4 = molecular target: T1, ELK4 (Homo sapiens, UniProt P28324-2 1-405); conditions: protein: recombinant; tags: N-terminal GST; dsDNA, one strand shown
# T1 sequence: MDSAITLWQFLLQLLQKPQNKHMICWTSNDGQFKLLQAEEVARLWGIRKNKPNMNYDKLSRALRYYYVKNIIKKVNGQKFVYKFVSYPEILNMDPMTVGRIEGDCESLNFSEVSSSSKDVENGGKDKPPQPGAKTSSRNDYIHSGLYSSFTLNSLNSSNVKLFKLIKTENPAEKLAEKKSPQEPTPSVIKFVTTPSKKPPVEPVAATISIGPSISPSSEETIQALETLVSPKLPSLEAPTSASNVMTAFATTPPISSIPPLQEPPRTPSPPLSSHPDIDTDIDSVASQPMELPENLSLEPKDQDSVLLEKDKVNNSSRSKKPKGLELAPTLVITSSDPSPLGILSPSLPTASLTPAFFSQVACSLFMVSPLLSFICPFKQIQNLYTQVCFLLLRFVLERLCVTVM
# Summary of the method: as §1
# CRX = CRX (Homo sapiens, UniProt O43186 1-299); conditions: protein: recombinant; tags: N-terminal GST; dsDNA, one strand shown
# Sequence of CRX (O43186 whole entry): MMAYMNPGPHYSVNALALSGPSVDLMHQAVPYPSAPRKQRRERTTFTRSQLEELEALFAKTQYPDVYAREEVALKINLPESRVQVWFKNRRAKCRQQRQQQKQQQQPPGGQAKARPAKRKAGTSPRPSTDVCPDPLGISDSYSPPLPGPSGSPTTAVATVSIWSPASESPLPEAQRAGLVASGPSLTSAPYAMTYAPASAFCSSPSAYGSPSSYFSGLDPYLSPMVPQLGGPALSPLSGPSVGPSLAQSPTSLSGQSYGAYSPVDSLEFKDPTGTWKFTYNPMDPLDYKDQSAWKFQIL
# Summary of the method: as §1
sequence,measurement,setting,value
TTAGTG,binding signal,HSF1,"1.3 fold enrichment (6-mer frequency, TF over GST control)"
same,binding signal,ELK4,"1.11 fold enrichment (6-mer frequency, TF over GST control)"
same,binding signal,CRX,"1.89 fold enrichment (6-mer frequency, TF over GST control)"
